Inconclusive results are not listed. Activity calls are given as the source filed them. Calls come from the whole dose curve; as a rule, active = well fitted activation curve with a large enough effect in the repeat runs; inconclusive = weak or mixed curves; inactive = flat fitted curve, though single readings scatter.
Experiment: A CellTox Green Cytotoxicity Assay to monitor cytotoxicity in HEK293 cells - 40 hour (AID 1224871); note: nearly all actives have a fitted effect of over 45% in size
Conditions: CellTox Green fluorescence; series mostly up to 76.8 µM; cytotoxicity increase: at the top concentration
Source text: National Center for Advancing Translational Sciences [NCATS]
NIH Chemical Genomics Center [NCGC]
U.S. Environmental Protection Agency [EPA]
National Institutes of Environmental Health Sciences [NIEHS]
National Toxicology Program [NTP]
Cell-based models are critical for drug discovery. Determining the natural cytotoxic effects resulting from test compounds is an essential research activity. A CellTox Green Cytotoxicity Assay to monitor cytotoxicity in real time of continues cell culture during 40 hours of the compound treatment was used to screen Tox21 10K library compounds in Hek293 cells. CellTox Green Cytotoxicity Assay is a nonlytic, homogeneous, biofluorescent method to measure cytotoxicity in cell culture after experimental manipulation. The assay system uses a proprietary asymmetric cyanine dye that is excluded from viable cells but preferentially stains the dead cell's DNA. […] Viable cells produce no appreciable increases in fluorescence. Therefore, the fluorescence signal produced by the binding interaction with dead cell DNA is proportional to cytotoxicity.
The mixture of Hek293 cell suspension and reagents were dispensed at 600cells/6 ul/well in 1536-well tissue culture treated black solid bottom plates using a Multidrop dispenser. After the assay plates were incubated at a 37 C/5% CO2 incubator for 5 hours, 23 nL of compounds dissolved in DMSO, positive and negative controls was transferred to the assay plate by a pintool work station. The plates were incubated at 37 C for 40 hours. The fluorescence intensity were measured at 0h, 8h, 16h, 24h, 32h and 40h time points using ViewLux plate reader during compound treatment.
% is set by controls: 0 for no effect and ±100 for the full control effect; potency is the fitted concentration of half-maximal effect.

Row | SMILES | cytotoxicity increase | Potency
1 | COC(=O)CC(=O)C(C)(C)C | -0.327% (inactive) | –
2 | O=C(O)Cc1ccc(-c2ccccc2)cc1 | -23.4% [at 35.3 µM] (inactive) | –
3 | O=c1[nH]c2ccc(S(=O)CCN3CCC(Cc4ccc(F)cc4)CC3)cc2o1 (stereo not given) | -9.35% (inactive) | –
4 | N#C[C@@H]1C[C@@H]2C[C@@H]2N1C(=O)[C@@H](N)C12CC3CC(CC(O)(C3)C1)C2 | -22.9% [at 35.3 µM] (inactive) | –
5 | CN1Cc2cc(C(=O)N3CCC(C4CCNCC4)CC3)ccc2N[C@@H](CC(=O)O)C1=O | 0.194% [at 35.3 µM] (inactive) | –
6 | OC(CCCN1CCCCC1)(c1ccccc1)c1ccccc1 | -0.556% [at 35.3 µM] (inactive) | –
7 | O=C(OCCOCCO)c1ccccc1Nc1cccc(C(F)(F)F)c1 | – | 2.39 µM (active)
8 | Cc1cnc(C)c(C)n1 | 29.4% (inactive) | –
9 | CCNC(=O)N1CCN(CCCC(c2ccc(F)cc2)c2ccc(F)cc2)CC1 | 19.5% [at 35.3 µM] (inactive) | –
10 | CCCOC(=O)c1ccc(N)cc1 | -1.38% [at 35.3 µM] (inactive) | –
11 | C[C@]12CCC(=O)C=C1C=C[C@@H]1[C@@H]2CC[C@@]2(C)[C@H]1CC[C@@]21CCC(=O)O1 | -12.6% [at 35.3 µM] (inactive) | –
12 | Cc1ccc(S(=O)(=O)NC2CCCCC2)cc1 | 0.376% (inactive) | –
13 | Cc1oc(C)c(C(=O)Nc2ccccc2)c1C | 9.78% (inactive) | –
14 | O=C(Nc1ccccc1)Nc1ccccc1 | 27.3% (inactive) | –
15 | CC1(C)O[C@@H]2C[C@H]3[C@@H]4CCC5=CC(=O)C=C[C@]5(C)[C@H]4[C@@H](O)C[C@]3(C)[C@]2(C(=O)CO)O1 | 18.8% [at 35.3 µM] (inactive) | –
16 | CC(=O)CC(c1ccc([N+](=O)[O-])cc1)c1c(O)c2ccccc2oc1=O (stereo not given) | -5.43% [at 35.3 µM] (inactive) | –
17 | NC(=O)Nc1ccc(Cl)c(Cl)c1 | 0.587% (inactive) | –
18 | OC/C(Br)=C(\Br)CO | -11% (inactive) | –
19 | NCC1CCCC(CN)C1 (stereo not given) | 19.2% (inactive) | –
20 | CC(=O)[C@H]1CC[C@H]2[C@@H]3C=CC4=CC(=O)CC[C@@]4(C)[C@@H]3CC[C@]12C | 27% [at 35.3 µM] (inactive) | –

Row | SMILES | cytotoxicity increase | Potency
21 | CN(C)C(=O)Nc1ccc(Oc2ccc(Cl)cc2)cc1 | 5.7% (inactive) | –
22 | O=C(C(=O)c1ccccc1)c1ccccc1 | 0.0096% (inactive) | –
23 | CO[C@@]12[C@H](COC(N)=O)C3=C(C(=O)C(C)=C(N)C3=O)N1C[C@@H]1N[C@@H]12 | 17.9% [at 35.3 µM] (inactive) | –
24 | CCCCC(CC)C(=O)OCCOCCOCCOCCOC(=O)C(CC)CCCC (stereo not given) | 9.38% (inactive) | –
25 | CCCCCCCCCCCC(=O)[O][Sn]([CH2]CCC)([CH2]CCC)[O]C(=O)CCCCCCCCCCC | – | 6.74 µM (active)
26 | CC(=N\O)/C(C)=N/O | -0.438% (inactive) | –
27 | CCCCCC=CCC=CCCCCCCCC(=O)OCC | 3.92% [at 35.3 µM] (inactive) | –
28 | CC[C@@H]([C@H](C)O)n1ncn(-c2ccc(N3CCN(c4ccc(OC[C@@H]5CO[C@@](Cn6cncn6)(c6ccc(F)cc6F)C5)cc4)CC3)cc2)c1=O | 8.21% [at 35.3 µM] (inactive) | –
29 | Nc1ccc(C(=O)OCCCOC(=O)c2ccc(N)cc2)cc1 | 3.9% (inactive) | –
30 | O=C(O)C(Cc1cc(I)c(O)c(I)c1)c1ccccc1 (stereo not given) | -16.9% [at 35.3 µM] (inactive) | –
31 | O=C(CCCN1CCN(c2ccc(F)cc2)CC1)NC1c2ccccc2CSc2ccccc21 (stereo not given) | -6.51% [at 35.3 µM] (inactive) | –
32 | OCCSc1ccccc1 | -0.313% (inactive) | –
33 | Cc1oncc1C(=O)Nc1ccc(C(F)(F)F)cc1 | – | inactive
34 | C[C@@H]1C[C@H]2[C@@H]3CCC4=CC(=O)C=C[C@]4(C)[C@@]3(F)[C@@H](O)C[C@]2(C)[C@@]1(O)C(=O)CO | -17% (inactive) | –
35 | CCC(C(=O)OCCOCCN(CC)CC)c1ccccc1 (stereo not given) | -30.7% [at 35.3 µM] (inactive) | –
36 | CCCCCCCCCCCCCCC[C@H](O)[C@@H](N)CO | – | 23.9 µM (active)
37 | CCC1(C)CC(=O)NC1=O (stereo not given) | -28.5% [at 35.3 µM] (inactive) | –
38 | CCCCCCCCCCCCCCCCBr | -0.351% [at 15.8 µM] (inactive) | –
39 | Cc1cc(S(=O)(=O)O)ccc1N=Nc1c(O)ccc2ccccc12 | -17.8% (inactive) | –
40 | CCn1nc(C)c2c1C(=O)NCC(c1ccc(O)cc1)=N2 | -1.76% (inactive) | –

— PubChem BioAssay (Tox21)
